About 83,000 compounds went through this panel and 20% of them were active in at least one assay; those are over-represented in the sample as a whole.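 48-hour exposure, single concentration, 96-well plates; percent growth endpoint where 0 means no net growth. Active: below 10.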 Activity calls are given as the source filed them.
Tested on: NCI/ADR-RES ovarian
Assay: NCI-60 one-dose screen, 48 h (100 = growth as untreated, 0 = no growth, -100 = all killed)
Conditions: 10 µM unless noted
Method: Growth inhibition of the NCI/ADR-RES human […] tumor cell line is measured as a screen for anti-cancer activity. Cells are grown in 96 well plates and exposed to the test compound for 48 hours. Compounds are tested at a single concentration, which is 10^-5 M for most compounds. The reported endpoint is percent growth (GI% or GIPRCNT), where numbers from 0 - 100% represent growth inhibition, and numbers from -100% - 0 represent cell death. For example, a value of 40 represents 60% growth inhibition. A value of 0 means no net growth occurred over the course of the experiment. A value of -40 indicates 40% of cells at the beginning of the experiment died by the end of the experiment. A value of -100 means all cells are dead at the end of the experiment.
NCI-60 Human Tumor Cell Lines Screen was performed using the standard one-dose NCI protocol, which is described in more detail at https://dtp.cancer.gov/discovery_development/nci-60/default.htm.
Compounds with GIPRCNT values below 10 were considered active. Activity score was based on GIPRCNT using the following formula: […]
Score is 0 for GIPRCNT values of 100 or above, 50 for GIPRCNT values of 0, and 100 for GIPRCNT values of -100.

**Q.** For `COc1ccc(-c2nocc2-c2cc(OC)c(OC)c(OC)c2)cc1`, which growth is on record?
**A.** -19.5% (active)

**Q.** `Cn1cc(-c2[nH]c3cc(NC(=O)[C@H](N)C4CCCCC4)cc4c3c2C=NNC4=O)cn1` was tested. Which growth did it give?
**A.** 49.7% (inactive)

**Q.** `CCN(CC)CCNc1ccc(N=Nc2cnc3ccccc3c2)c2ccccc12` was tested. Which growth did it give?
**A.** -40% (active)

**Q.** For `CC(C)(O)CC(=O)NCCn1ccc2ncnc(Nc3ccc(Oc4cccc(C(F)(F)F)c4)c(Cl)c3)c21`, which growth is on record?
**A.** 9.15% (active)

**Q.** For `CN[C@@H]1C[C@H]2O[C@@](C)([C@@H]1OC)n1c3ccccc3c3c4c(c5c6ccccc6n2c5c31)C(=O)N[C@H]4O`, which growth is on record?
**A.** -39.1% (active)

**Q.** `CN1CCN(c2nc(C3=C(c4c[nH]c5ccccc45)C(=O)NC3=O)c3ccccc3n2)CC1` was tested. Which growth did it give?
**A.** 85.1% (inactive)

**Q.** How did the growth turn out when `CNC(=O)CN1CCC(Oc2cc3c(Nc4cccc(Cl)c4F)ncnc3cc2OC)CC1` was run?
**A.** 56.6% (inactive)

**Q.** Which growth does the source give for `O=C(c1ccc(/C=C/c2n[nH]c3ccccc23)cc1)N1CCNCC1` here?
**A.** 82.1% (inactive)

**Q.** For `Cc1cc(O)c2c(c1)C1OC(=O)CCCCCN1C1=C2C(=O)c2cccc(OC3CC(O)C(O)C(C)O3)c2C1=O` (stereo not given), which growth is on record?
**A.** 91% (inactive)

**Q.** For `CC[C@@H]1C(=O)N(C)c2cnc(Nc3ccc(C(=O)NC4CCC(N5CCN(CC6CC6)CC5)CC4)cc3OC)nc2N1C(C)C` (stereo not given in full), which growth is on record?
**A.** 25.8% (inactive)

**Q.** `CN(C)CCOC(=O)Nc1nc2ccc(Sc3ccccc3)cc2[nH]1` was tested. Which growth did it give?
**A.** 18.1% (inactive)

**Q.** `CNC(=O)c1cc(Oc2ccc(NC(=O)Nc3cc(C(C)(C)C)nn3-c3ccc4ncccc4c3)c(F)c2)ccn1` was tested. Which growth did it give?
**A.** -23.1% (active)

**Q.** For `CCN1/C(=C/C=C/c2n(-c3ccccc3)c3ccc(-c4nc5ccccc5s4)cc3[n+]2CC)N(c2ccccc2)c2ccc(-c3nc4ccccc4s3)cc21`, which growth is on record?
**A.** 52.3% (inactive)

**Q.** `C/C(=C(/c1ccc(Cl)cc1)c1ccc(OCCN2CCCCC2)cc1)c1ccccc1` was tested. Which growth did it give?
**A.** 89.8% (inactive)

**Q.** With `COC(=O)c1[nH]cnc1/N=N/N(C)CCO` as the compound, how does the growth read?
**A.** 95.9% (inactive)

**Q.** How did the growth turn out when `O=C(Nc1ccc(-c2ccnc(Nc3ccc(N4CCOCC4)cc3)n2)cc1)[C@@H]1CCCN1` was run?
**A.** 87.3% (inactive)

**Q.** Which growth does the source give for `Cc1cc(C(O)CN(C)C)cc2c1ccc1cc(C(C)C)ccc12` (stereo not given) here?
**A.** 59.8% (inactive)

**Q.** Which growth does the source give for `COC(=O)CCCNc1c(-c2c(O)c(O)cc3c(O)c(-c4c(C)cc5c(-c6nc7ccccn7c6NCCCC(=O)OC)c(O)c(O)cc5c4O)c(C)cc23)nc2ccccn12` here?
**A.** 100% (inactive)

**Q.** `COc1ncc(-c2ccc3nccc(-c4ccnnc4)c3c2)cc1NS(=O)(=O)c1ccc(F)cc1F` was tested. Which growth did it give?
**A.** -20% (active)

**Q.** With `O=C(Nc1ccc(Nc2ncnc3sc4c(c23)CCOC4)cc1)Nc1ccc(Cl)c(C(F)(F)F)c1` as the compound, how does the growth read?
**A.** 94.7% (inactive)

**Q.** `O=C(Nc1ccc(C(=O)Nc2ccc(C3=NCCCN3)cc2)cc1)Nc1ccc(C2=NCCCN2)cc1` was tested. Which growth did it give?
**A.** 86.5% (inactive)

**Q.** `CC(C)[C@@H](C)/C=C/[C@@H](C)[C@H]1CCC2=C3C=CC4=CC(=O)CC[C@]4(C)[C@H]3CC[C@@]21C` was tested. Which growth did it give?
**A.** 101% (inactive)

**Q.** Which growth does the source give for `NC1=Nc2cc(OCCCN3Cc4ccccc4C3)c(OCC3CC3)cc2C12CCCC2` here?
**A.** 79% (inactive)

**Q.** Which growth does the source give for `O=S1(=O)OC(c2ccc(O)c(Cl)c2)(c2ccc(O)c(Cl)c2)c2ccccc21` here?
**A.** 105% (inactive)

**Q.** Which growth does the source give for `CC[C@H](Nc1ncnc2nc[nH]c12)c1nc2cccc(F)c2c(=O)n1-c1ccccc1` here?
**A.** 83% (inactive)

**Q.** With `COc1ccc(-c2ccc3ncc4c(c3c2)n(-c2ccc(N3CCNCC3)c(C(F)(F)F)c2)c(=O)n4C)cn1` as the compound, how does the growth read?
**A.** -70% (active)

**Q.** With `CN1C/C=C\CCOc2cccc(c2)-c2ccnc(n2)Nc2cccc(c2)C1` as the compound, how does the growth read?
**A.** -29% (active)

**Q.** `CC(=O)Oc1ccccc1C(=O)N=C1[Se]CCN1C(=O)c1ccccc1OC(C)=O` was tested. Which growth did it give?
**A.** -6.15% (active)

**Q.** `COc1ccc(COc2cc3oc(=O)c4cc(C(C)O)ccc4c3cc2OC)cc1` (stereo not given) was tested. Which growth did it give?
**A.** 56.1% (inactive)

**Q.** `Cn1cnc2c(F)c(Nc3ccc(Br)cc3F)c(C(=O)NOCCO)cc21` was tested. Which growth did it give?
**A.** 69.1% (inactive)

**Q.** How did the growth turn out when `O=C(CNc1nnc(-c2ccc(Cl)cc2)o1)Nc1ccc(-c2nc3ccccc3s2)cc1` was run?
**A.** 98.9% (inactive)

**Q.** `Nc1c(Cl)cccc1[N+](=O)[O-]` was tested. Which growth did it give?
**A.** 102% (inactive)

**Q.** Which growth does the source give for `COc1cc(F)c(F)c(Nc2ccc(I)cc2F)c1NS(=O)(=O)C1(C[C@H](O)CO)CC1` here?
**A.** 45.5% (inactive)

**Q.** How did the growth turn out when `CCCCn1c(C)nc2cc(Nc3nc(N4CCCCC4)nc4nc[nH]c34)ccc21` was run?
**A.** 35% (inactive)

**Q.** How did the growth turn out when `CC(=O)c1cnc2ccc(-c3cc(Cl)c(O)c(Cl)c3)nc2c1NC1CCC(CN(C)C)CC1` (stereo not given) was run?
**A.** -13.7% [2.5 µM] (active)

**Q.** For `COC(=O)CNC(=O)[C@@H](OC)[C@@H]1Cc2cc3cc(OC4CC(OC5CC(O)C(O)C(C)O5)C(O)C(C)O4)c(C)c(O)c3c(O)c2C(=O)[C@H]1OC1CC(OC2CC(OC3CC(C)(O)C(O)C(C)O3)C(O)C(C)O2)C(O)C(C)O1` (stereo not given in full), which growth is on record?
**A.** 88.2% (inactive)

**Q.** For `COc1cc(NC2CCC(=O)N2c2ccc(Cl)cc2Cl)cc(OC)c1OC` (stereo not given), which growth is on record?
**A.** 99.5% (inactive)

**Q.** How did the growth turn out when `CCN(CC)Cc1cc(Nc2cc(C(F)(F)F)c(C#N)c3nc4ccccc4n23)ccc1O` was run?
**A.** 6.79% (active)

**Q.** `COc1ccc2c(CCC(c3ccccc3)c3ccccc3)c3[n+](cc2c1OC)CCc1cc2c(cc1-3)OCO2` was tested. Which growth did it give?
**A.** 78.9% (inactive)

**Q.** For `C=CC(=O)Nc1cc(Nc2nccc(-c3cn(C)c4ccccc34)n2)c(OC)cc1N(C)CCN(C)C`, which growth is on record?
**A.** -38.8% (active)

From PubChem BioAssay (NCI)
